For orientation: inhibition means the change of the read-out against control, counted positive when it falls.

Assay [1] can be described thus: inhibitors of TNFa-induced NFkB p65 translocation, primary screen, imaging, HUVEC, MLSMR starter and 10KST1 sets (AID 438;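 active = inhibition above 20% together with a positive visual image hit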;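 note: compound added about 3h40 before a 20 min TNFalpha stimulation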;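 for inhibition: signal is the nuclear over cytoplasmic p65 intensity ratio per well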). The settings on record: HUVEC TNFa-induced p65 nuclear translocation; cell count: measured here: nuclei count (cytotoxicity indicator), at 2.08 µM; inhibition: at 2 µM, stronger effect = higher value, 0% TNFa-plus-vehicle, 100% no-TNFa wells.
A short description of assay [2]: reduction of polyQ htt aggregates in cells – imaging, exon1htt(103Q)mCFP cells, high-content imaging, primary screen (AID 483;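 active = visual image review flags a hit and inhibition of aggregation exceeds 20%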;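 note: compound exposure lasted 3 days before fixation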;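 for nuclei count: percent of the per-plate median nuclei count of sample wells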). Conditions: exon1htt(103Q)mCFP cell line, aggregate imaging, at 2 µM; inhibition of aggregation: stronger effect = higher value; nuclei count: measured here: cell count, toxicity.
A short description of assay [3]: endothelial E-selectin expression blockers – imaging, HUVEC, immunofluorescence, MLSMR starter and 10KST1 sets, primary screen (AID 487;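 active = visually confirmed hit in the image check and inhibition above 20%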;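 for inhibition: signal is fraction of cell area covered by stained E-selectin grains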;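 for nuclei count: 100% = median nuclei count of all wells on the same plate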). Conditions: HUVEC TNFalpha-induced E-selectin immunofluorescence imaging, at 2 µM; inhibition: stronger effect = higher value; nuclei count: measured here: cell number, toxicity.
Assay [4] can be described thus: Primary imaging screen for DUSP6 inhibitors that restore phospho-Erk in transfected HeLa cells, chemical complementation (AID 609;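 active = compounds giving at least 50% inhibition in the cell-based MKP-3 phosphatase rescue imaging test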;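 for inhibition: phospho-Erk level distribution per well compared with pooled transfected vehicle control wells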). The settings on record: HeLa MKP-3 transfected, phospho-Erk imaging KS statistic, at 10 µM, cells stimulated with TPA for 15 min.
For assay [5], the target named is Dual specificity protein phosphatase 6 (Homo sapiens) (UniProt Q16828). The description is as above. Conditions: HeLa MKP-3 transfected, phospho-Erk imaging KS statistic; at 10 µM; stronger effect = higher value; cells stimulated with TPA for 15 min.
Chain of Dual specificity protein phosphatase 6 (Homo sapiens) (Q16828 whole entry, looked up): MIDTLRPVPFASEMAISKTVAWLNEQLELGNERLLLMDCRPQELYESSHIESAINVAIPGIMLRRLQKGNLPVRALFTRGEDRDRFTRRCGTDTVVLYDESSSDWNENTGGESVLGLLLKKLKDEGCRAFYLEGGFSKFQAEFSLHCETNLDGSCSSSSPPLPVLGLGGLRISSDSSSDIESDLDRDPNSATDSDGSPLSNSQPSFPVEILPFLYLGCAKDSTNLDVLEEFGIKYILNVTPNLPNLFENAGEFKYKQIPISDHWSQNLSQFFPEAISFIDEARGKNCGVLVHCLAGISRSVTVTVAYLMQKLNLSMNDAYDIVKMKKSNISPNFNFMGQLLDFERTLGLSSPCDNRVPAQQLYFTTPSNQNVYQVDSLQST
The target of assay [6] is Voltage-gated potassium channel subunit beta-2 (Rattus norvegicus) (UniProt P62483). As to the kind of experiment: inhibitors of rat Kvbeta2 reductase activity – biochemical, NADPH fluorescence, primary screen (AID 622;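 active = fluorescence slope higher than the sample average by over 3 SD, cut at about -0.22 in these data, passing the limit was not always enough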;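 note: slope of raw intensity against log time taken from 70 to 1610 s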). Conditions: recombinant KvBeta, 4-cyanobenzaldehyde reduction, at 10 µM, stronger effect = higher value.
Chain of Voltage-gated potassium channel subunit beta-2 (Rattus norvegicus) (P62483 whole entry, looked up): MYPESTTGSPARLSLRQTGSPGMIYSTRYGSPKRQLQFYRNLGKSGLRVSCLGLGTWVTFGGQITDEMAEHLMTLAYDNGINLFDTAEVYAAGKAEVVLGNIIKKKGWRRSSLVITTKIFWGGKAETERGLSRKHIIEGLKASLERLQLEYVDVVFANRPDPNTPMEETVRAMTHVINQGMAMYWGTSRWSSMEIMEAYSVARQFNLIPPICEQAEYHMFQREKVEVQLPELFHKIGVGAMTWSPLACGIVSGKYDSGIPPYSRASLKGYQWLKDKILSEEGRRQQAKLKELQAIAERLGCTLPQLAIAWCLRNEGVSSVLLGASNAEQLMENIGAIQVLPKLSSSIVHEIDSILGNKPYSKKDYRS
Assay [7] shares this target. Put plainly: enhancers of rat Kvbeta2 NADPH turnover – biochemical, NADPH fluorescence, primary screen (AID 623;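 active = NADPH fluorescence slope more negative than the mean of all samples by about 3 SD, 99.7% confidence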;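 note: fluorescence intensity change per second fitted from 20 to 320 s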). The settings on record: Recombinant KvBeta, NADPH fluorescence decrease slope, 10 min; at 10 µM; stronger effect = lower value.
The target in assay [8] is Alpha-2C adrenergic receptor (Homo sapiens) (UniProt P18825). As to the kind of experiment: compounds altering alpha2C-coupled GIRK flux – cell-based, HEK293 alpha2C/GIRK1/2, thallium flux, primary screen (AID 624;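 active = fluorescence slope after compound addition differing from the mean of all screened samples at 99.7% confidence, in either direction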;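 note: slope of fluorescence ratio to pre-addition baseline per second over 15 to 24 s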). The settings on record: thallium flux BTC fluorescence, at 10 µM, actives lie on both sides.
Chain of Alpha-2C adrenergic receptor (Homo sapiens) (P18825 whole entry, looked up): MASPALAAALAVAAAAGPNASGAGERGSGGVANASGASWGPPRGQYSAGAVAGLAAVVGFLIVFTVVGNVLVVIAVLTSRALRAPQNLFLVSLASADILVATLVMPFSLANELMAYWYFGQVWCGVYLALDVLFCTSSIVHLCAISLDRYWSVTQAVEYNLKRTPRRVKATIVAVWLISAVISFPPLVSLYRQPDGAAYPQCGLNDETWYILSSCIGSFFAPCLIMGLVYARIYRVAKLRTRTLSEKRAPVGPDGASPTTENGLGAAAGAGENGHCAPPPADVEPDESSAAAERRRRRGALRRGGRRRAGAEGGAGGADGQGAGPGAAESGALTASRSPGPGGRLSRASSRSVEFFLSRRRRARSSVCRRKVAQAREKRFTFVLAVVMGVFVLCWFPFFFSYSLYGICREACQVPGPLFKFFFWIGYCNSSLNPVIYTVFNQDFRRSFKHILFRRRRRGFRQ
The nature of assay [9]: inhibitors of larval lipid processing in zebrafish, primary screen, whole organism, PED6 fluorescence, gall bladder and intestine (AID 686;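 active = a full or partial loss of lipid-probe fluorescence in the fish gall bladder, intestine or both, judged by eye; inactive = no fluorescence loss, or compound toxic to the fish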;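 note: larvae 5 to 7 days old with five fish per well; signal comes from phospholipase A2 cleavage of quenched PED6 carried via bile; overnight exposure to compound and PED6 before scoring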). The settings on record: Zebrafish larvae PED6 lipid processing, fluorescence scoring; screened at 20 µM (by protocol).
Assay [10] in a line: loss of swimming-algae plug formation – whole organism, Chlamydomonas reinhardtii, WT vs cilia-less mutant, absorbance, 96-well, primary screen (AID 463189).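 Note: 0% = wild type cc124 cells in DMSO and 100% = ciliumless bld1 mutant cells.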 The settings on record: Chlamydomonas reinhardtii gravitaxis, OD600 absorbance, 2 days; at 10 µM; stronger effect = higher value.
Assay [11] in a line: blockers of RIG-like receptor reporter activation – cell-based, Sendai virus stimulus, luciferase, 10K MLSCN set, TLR/RLR signaling modifier project, primary screen (AID 602276;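 active = inhibition at or above 50% at 10 µM; inactive = inhibition below 50%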;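 note: firefly luciferase from ISG56 promoter only with Renilla not read in this screen; 0% = Sendai virus plus DMSO and 100% = medium plus DMSO without virus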). The settings on record: HEK293 RL24 IRF3 luciferase reporter, at 10 µM, stronger effect = higher value. On the technique in general: A reporter such as luciferase makes a cellular process visible.
A short description of assay [12]: TLR3 IRF3 reporter activation blockers – cell-based, poly I:C stimulus, luciferase, 10K MLSCN set, primary screen (AID 602277;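 active = inhibition of the reporter signal at or above 50%; inactive = inhibition below 50%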). The settings on record: HEK293-TLR3 RL24 IRF3 luciferase reporter, at 10 µM, stronger effect = higher value.
Where [13] appears, read: measured here: cell density z-score.
[14] abbreviates: measured here: nuclear c-Myc green intensity z-score.
Where [15] appears, read: measured here: nuclear pErk red intensity z-score, stronger effect = higher value.

Values joined by “and” are separate entries in the source; they are usually repeats but may differ in a detail not shown here. Equal values may be shown once. Active and inactive are the calls of the source.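 Rule for the calls, unless noted: active = inhibition at or above 50% relative to wild type and mutant plate controls; inactive = inhibition below 50%.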

As for `C[N+](C)(C)CCOP(=O)([O-])OC[C@H](O)CO`, in assay [1], the cell count stood at 713. For the same molecule, the inhibition was -2.4% (inactive) in [1]; -60.7% (inactive) in assay [3]; 15.3% (inactive) in assay [5]; 27.2% (inactive) in assay [10]; -4.92% (inactive) in [11]; -2.18% (inactive) in assay [12]. Besides, the inhibition of aggregation in assay [2] was -22.9% (inactive). The values for the nuclei count in [2] and in [3] were 105% and 109%, respectively. For the same molecule, the z-score in assay [4] (setting [13]) was 0.542; in assay [4] (setting [14]), 0.427; in [4] (setting [15]) it was -0.871. In addition, the fluorescence slope in assay [6] was -0.472 (inactive). The NADPH fluorescence slope in assay [7] was -5.7e-05 (inactive). Moreover, in assay [8], the slope was 0.00513 (inactive). Further, the molecule was called inactive in assay [9].

Turning to `CC(C)(C)OC(=O)N1CC=C2C(C#N)=C(N)C(C#N)(C#N)[C@H](c3cccnc3)[C@H]2C1`, the cell count in [1] amounted to 461. For the same molecule, the inhibition in assay [1] is -13.5% (inactive); in [3], 28.8% (inactive); in [5] it was -0.624% (inactive); in assay [10] it was 2.34% (inactive); in [11], 11.2% (inactive); in assay [12], 10.3% (inactive). Moreover, the inhibition of aggregation in assay [2] is 45.1% (active). Also, the nuclei count came to 70.7% in assay [2] and 112% in assay [3]. Moreover, the z-score was -1.09 in [4] (setting [13]), -0.413 in assay [4] (setting [14]) and 0.348 in assay [4] (setting [15]). Further, the fluorescence slope in [6] is -0.387 (inactive). Further, the NADPH fluorescence slope in [7] was -4.5e-05 (inactive). The slope in assay [8] is 0.00436 (inactive). For the same molecule, the outcome in assay [9] was inactive.

Consider `CCNC(=O)N(C(=O)NCC)n1c(C)nnc1C`, for which the cell count in assay [1] was found to be 615. Further, the inhibition is -11.1% (inactive) in assay [1]; 28.7% (inactive) in [3]; 1.12% (inactive) in [5]; 11% (inactive) in assay [10]; 9.47% (inactive) in assay [11]; 14% (inactive) in assay [12]. In addition, the inhibition of aggregation in assay [2] is 16.9% (inactive). Also, the values for the nuclei count in assay [2] and in assay [3] were 96.4% and 130%, respectively. For the same molecule, the z-score in assay [4] (setting [13]) was -1.98; in assay [4] (setting [14]) it was 1.53; in assay [4] (setting [15]), -0.158. In addition, the fluorescence slope in assay [6] is -0.413 (inactive). The NADPH fluorescence slope in assay [7] is -6e-05 (inactive). The slope in [8] was 0.00476 (inactive). Also, the outcome in [9] was inactive.

For the molecule `CCCSc1ccc2nc(NC(=O)OC)[nH]c2c1`, in [1], the cell count was 574. Also, the inhibition in assay [1] was 3% (inactive); in assay [3], -115% (inactive); in assay [5], -5.24% (inactive); in [10], -13.8% (inactive); in [11], 26.9% (inactive); in assay [12] it was -19.4% (inactive). In addition, in assay [2], the inhibition of aggregation is -22.3% (inactive). In addition, the nuclei count in assay [2] turned out to be 15.7%; in assay [3], 123%. Further, the figures for the z-score in assay [4] (setting [13]), in assay [4] (setting [14]) and in assay [4] (setting [15]) were 0.0938, 0.921 and 0.811, respectively. Also, the fluorescence slope in assay [6] was -0.486 (inactive). Besides, in assay [7], the NADPH fluorescence slope was -8.1e-05 (inactive). Besides, the slope in assay [8] is 0.00562 (inactive). In addition, the molecule was called inactive in assay [9].

`COC1=CC(=O)CC(C)C12Oc1c(Cl)c(OC)cc(OC)c1C2=O` (stereo not given): the cell count in assay [1] stood at 555. In addition, the inhibition was -5% (inactive) in assay [1]; -16.1% (inactive) in assay [3]; -8.38% (inactive) in assay [5]; -7.52% (inactive) in assay [10]; 22.1% (inactive) in assay [11]; 38.6% (inactive) in assay [12]. In addition, the inhibition of aggregation in assay [2] is 6.9% (inactive). Further, the nuclei count in [2] was determined as 105%; in assay [3] it was 122%. The z-score was -1.48 in assay [4] (setting [13]), -1.27 in assay [4] (setting [14]) and 1.79 in assay [4] (setting [15]). In addition, the fluorescence slope in assay [6] was -0.459 (inactive). Further, in assay [7], the NADPH fluorescence slope was -3.3e-05 (inactive). Besides, in [8], the slope was 0.00463 (inactive). Further, in [9], the molecule was called inactive.

With `CCOC(=O)C1CCN(c2nc3ccccc3nc2C(C#N)C(=O)OC(C)C)CC1` (stereo not given), in [1], the cell count amounted to 520. Further, the inhibition in assay [1] is -11.5% (inactive); in assay [3], -90.1% (inactive); in assay [5], -4.27% (inactive); in assay [10] it was 9.67% (inactive); in [11], -15.8% (inactive); in assay [12], -37.7% (inactive). Also, the inhibition of aggregation in assay [2] is -208% (inactive). Also, the nuclei count in [2] is 104%; in [3], 128%. Moreover, the values for the z-score in assay [4] (setting [13]), in assay [4] (setting [14]) and in [4] (setting [15]) were -0.0557, 0.253 and -0.0521, respectively. The fluorescence slope in assay [6] was -0.341 (inactive). In addition, in assay [7], the NADPH fluorescence slope was -2.3e-08 (inactive). Further, the slope in [8] is 0.00139 (inactive). In addition, the result in [9] was inactive.

Take `CC(=O)Nc1ccccc1O`: the cell count in assay [1] was determined as 675. The inhibition is 0.8% (inactive) in assay [1]; -84.6% (inactive) in [3]; 7.39% (inactive) in assay [5]; -2.47% (inactive) in [10]; 13.6% (inactive) in assay [11]; 37.8% (inactive) in assay [12]. Besides, the inhibition of aggregation in [2] is 14.1% (inactive). Moreover, the nuclei count is 106% in [2] and 121% in assay [3]. Further, the results for the z-score in assay [4] (setting [13]), in [4] (setting [14]) and in [4] (setting [15]) were -0.0756, 0.873 and -0.0939, respectively. In assay [6], the fluorescence slope is -0.439 (inactive). Moreover, the NADPH fluorescence slope in assay [7] is -5.7e-05 (inactive). Also, the slope in assay [8] was 0.00449 (inactive). Besides, the outcome in [9] was inactive.

In the case of `CN1CCC(=C2c3ccccc3CC(=O)c3sccc32)CC1`, the cell count in assay [1] was determined as 641. In addition, the inhibition in assay [1] is 5.3% (inactive); in [3], -56.9% (inactive); in assay [5], 10.2% (inactive); in [10], -11.3% (inactive) and 22.8% (inactive); in [11], -1.65% (inactive); in assay [12], 51.2% (active). Moreover, the inhibition of aggregation in assay [2] is 5.4% (inactive). Also, the nuclei count came to 97.7% in assay [2] and 126% in assay [3]. For the same molecule, the values for the z-score in assay [4] (setting [13]), in [4] (setting [14]) and in assay [4] (setting [15]) were 2.91, 0.175 and -2.59, respectively. Further, in assay [6], the fluorescence slope was -0.5 (inactive). In addition, in assay [7], the NADPH fluorescence slope is -6.2e-05 (inactive). For the same molecule, the slope in assay [8] is 0.00525 (inactive). Further, the molecule was called inactive in assay [9].

Turning to `C=CCOc1nc2c(c(=O)n(C)c(=O)n2C)n1Cc1c(Cl)cccc1Cl`, in [1], the cell count is 556. Further, the inhibition was -2.9% (inactive) in assay [1]; 14% (inactive) in assay [3]; -4.7% (inactive) in assay [5]; -9.21% (inactive) in [10]; 11.4% (inactive) in assay [11]; 16% (inactive) in assay [12]. Further, the inhibition of aggregation in [2] was -47.7% (inactive). In addition, the nuclei count came out at 115% in assay [2] and 113% in assay [3]. Besides, the z-score in assay [4] (setting [13]) was -0.686; in assay [4] (setting [14]) it was 2.36; in [4] (setting [15]), -0.556. In assay [6], the fluorescence slope is -0.502 (inactive). The NADPH fluorescence slope in assay [7] was -0.000118 (inactive). The slope in [8] was 0.00485 (inactive). Further, in assay [9], the molecule was classed as inactive.

As to `CC(C)(C)NCC(O)c1cc(O)cc(O)c1` (stereo not given), in assay [1], the cell count came out at 472. Further, the inhibition in assay [1] was -2.4% (inactive); in assay [3] it was -7% (inactive); in [5], 1.38% (inactive); in [10], 6.82% (inactive) and -7.52% (inactive); in assay [11], 7.09% (inactive); in assay [12] it was 35.9% (inactive). Also, the inhibition of aggregation in [2] was 21.1% (inactive). Moreover, the nuclei count in assay [2] worked out at 89.3%; in [3], 88.9%. The z-score in assay [4] (setting [13]) is 0.22; in [4] (setting [14]), -3; in assay [4] (setting [15]), -0.525. Besides, the fluorescence slope in assay [6] is -0.472 (inactive). For the same molecule, in assay [7], the NADPH fluorescence slope is -6.7e-05 (inactive). For the same molecule, the slope in assay [8] was 0.00544 (inactive). The outcome in [9] was inactive.

For the origin of these results see PubChem BioAssay.
